The supplement of paper PMC10732440
± gives the standard deviation of the averaged measurements.

System: Caenorhabditis elegans N2 infected with Nematocida parisii ERTm1
Assay: progeny production relative to DMSO uninfected control; higher = more progeny despite microsporidia infection (inhibition of infection with low host toxicity)
Conditions: infection time 6 days
Procedure, shortened: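 In 96-well plates holding K-medium, E. coli OP50 and 15,000 N. parisii spores/μL, 100 wild-type C. elegans L1 larvae per well were exposed to compound at 100 μM or 40 μM in 1% DMSO for 6 days with shaking at 21°C. Worms were then stained with Rose Bengal, scanned and counted with WorMachine, with three runs per compound and dose. Each value is progeny production as a percentage of the spore-free vehicle condition, averaged over replicates.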

Compound	progeny production (40 µM)	progeny production (100 µM)
O=C(O)c1ccc(-n2nc(-c3ccccc3O)nc2-c2ccccc2O)cc1	4.83 ± 3%	16.7 ± 7.4%
O=C(N[C@H](CCS)C(=O)N[C@H](Cc1ccccc1)C(=O)O)c1cc2ccccc2[nH]1	6.68 ± 3.5%	11.3 ± 6.7%
COc1ccc2sc3c(c2c1)NC(C)CNC3=O (stereo unspecified)	7.35 ± 2.7%	29.9 ± 22%
Oc1ccc2[nH]c(-c3ccccc3)nc2c1	5.32 ± 3.2%	11.5 ± 2.5%
Nc1nc(F)nc2c1ncn2[C@H]1O[C@@H](CO)[C@H](O)[C@@H]1O	2.33 ± 1%	4.1 ± 1.2%
Nc1ccc(-c2nc3cc(C(F)(F)F)ccc3n2C23CC4CC(CC(C4)C2)C3)cc1	5.81 ± 2.1%	17 ± 6%
C[C@@H](NC(=O)c1ccccc1-c1ccccc1)B(O)O	3.09 ± 1.4%	21.8 ± 15%
C=C(C)[C@@H]1CC[C@]2(C(=O)O)CC[C@]3(C)[C@H](CC[C@@H]4[C@@]5(C)CC[C@H](O)C(C)(C)[C@@H]5CC[C@]43C)[C@@H]12	6.56 ± 0.21%	9.57 ± 2%
CCN(CC)S(=O)(=O)c1ccc(Cl)c(C(=O)Nc2sc3c(c2C#N)CCCC3)c1	6.31 ± 2.1%	31.3 ± 22%
CCCC(=O)OCCc1ccccc1	5.19 ± 1.8%	11.9 ± 12%
Cc1ccc(NC(=O)c2ccc(CN3CCN(C)CC3)cc2)cc1Nc1nccc(-c2cccnc2)n1	5.07 ± 2.9%	9.12 ± 3.8%
CCOC(=O)Nc1cc(NC(C)CC(C)CN(CC)CC)c2nc(-c3ccccc3)c(-c3ccccc3)nc2n1 (stereo unspecified)	2.55 ± 1%	13.3 ± 9.8%
O=C(CCc1ccc2c(c1)OCO2)NCc1ccc(-c2ccccc2F)cc1	5.04 ± 3.2%	14 ± 6.8%
Clc1cc2nc(C3CCNCC3)n(Cc3ccc(CNCCc4c[nH]cn4)cc3)c2cc1Cl	7.61 ± 2.7%	10.3 ± 7.1%
Nc1nc2c(ncn2COC(CO)CO)c(=O)[nH]1	7.03 ± 4.7%	10.9 ± 4.7%
Cc1ccn2c(C(=O)NCc3ccccc3)c(C)nc2c1	9.26 ± 8.6%	13.1 ± 10%
CCOC(=O)N[C@@H]1CC[C@@H]2[C@@H](C1)C[C@H]1C(=O)O[C@H](C)[C@H]1[C@H]2/C=C/c1ccc(-c2cccc(F)c2)cn1	4.47 ± 3.1%	9.38 ± 3.8%
Fc1ccc2c(/C=C/c3cccnc3)c[nH]c2c1	3.47 ± 0.88%	19.9 ± 9%
Cc1c(F)cccc1NC(=O)Nc1ccc(Cl)c(S(=O)(=O)[C@H]2CCCNC2)c1O	8.9 ± 1.8%	13 ± 5.7%

Compound	progeny production (40 µM)	progeny production (100 µM)
CC(C)(C)c1ccc(Oc2ccc(N)cc2)cc1	3.17 ± 1.1%	11.1 ± 5.3%
CSc1ccc2c(c1)C(N1CCN(C)CC1)Cc1ccccc1S2 (stereo unspecified)	5.75 ± 2.9%	13.9 ± 9%
CO[C@@]1(NC(=O)Cc2cccs2)C(=O)N2C(C(=O)O)=C(COC(N)=O)CS[C@@H]21	8.96 ± 2.4%	7.7 ± 7.8%
CC(C)(C)NC(=O)[C@@H]1CN(Cc2cnc3occc3c2)CCN1C[C@@H](O)C[C@@H](Cc1ccccc1)C(=O)N[C@H]1c2ccccc2C[C@H]1O	8.87 ± 0.17%	8.42 ± 0.9%
CCCCc1ccc(S(=O)(=O)Nc2cc(C)on2)cc1	7.98 ± 1.1%	25 ± 22%
Cc1oncc1C(=O)Nc1ccc(C(F)(F)F)cc1	3.59 ± 1.6%	6.66 ± 5%
COc1ccc(NS(=O)(=O)c2ccc(Cl)s2)cn1	4.12 ± 0.52%	15 ± 3%
CCOC(=O)/C=C/[C@H](C[C@@H]1CCNC1=O)NC(=O)[C@H](CC)n1cccc(NC(=O)c2cc(C)on2)c1=O	4.38 ± 3.6%	8.98 ± 7.5%
CN(C)CC(=O)Nc1ccc2[nH]c(=O)c3ccccc3c2c1	3.86 ± 0.4%	14.1 ± 5%
NCC(=O)Nc1ccc(-n2nc(C(F)(F)F)cc2-c2ccc3c(ccc4ccccc43)c2)cc1	4.52 ± 2.6%	11.9 ± 7%
O=C(NC1CCCc2c1[nH]c1ccc(Cl)cc21)c1ccccn1 (stereo unspecified)	2.24 ± 0.5%	7.35 ± 5.1%
Cc1cccc(C)c1C(=O)Nc1nc(-c2ccccn2)cc2ccccc12	4.99 ± 2.4%	6.64 ± 4.7%
Nc1cc(-c2nc3ccccc3[nH]2)n[nH]c1=O	6.4 ± 6.5%	10.7 ± 4.7%
CC(C)(C)c1cc(CCC(=O)N2CCC2)cc(C(C)(C)C)c1O	5.76 ± 2.7%	14.4 ± 8.6%
CCC[C@H](NC(=O)[C@@H]1[C@H]2CCC[C@H]2CN1C(=O)[C@@H](NC(=O)[C@@H](NC(=O)c1cnccn1)C1CCCCC1)C(C)(C)C)C(=O)C(=O)NC1CC1	9.24 ± 1.8%	10.3 ± 1.3%
Cc1nc2ccc(Oc3ccccc3)cc2c2c1CCN2CCc1ccccc1	4.79 ± 0.99%	11.3 ± 9.1%
O=C(O)c1ccccc1Sc1ncnc2sc3c(c12)CCC3	3.94 ± 1.7%	25.2 ± 16%
C[C@H](NC(CC(=O)c1ccccc1C(F)(F)F)C(=O)O)c1ccccc1 (stereo partly specified)	8 ± 6.4%	5.89 ± 3.9%
CC(C)Oc1ccc(-c2nc(-c3cccc4c3CC[C@@H]4NCCO)no2)cc1C#N	3.24 ± 0.4%	4.7 ± 2.8%
